# Source: PubChem BioAssay
# Where “and” joins values, the source holds several entries; their conditions need not be identical. Identical values can stand only once. Calls of active or inactive are those of the source. Rule as the data show it, unless noted: active = inhibition above about 80%; inactive = the rest.
# What was measured:
# [1] = growth inhibition, single agents and combos, LFS_MB_1R, cell-based, cisplatin or BGB combos, synergistic combos for chromothripsis tumors (AID 1671452); conditions: LFS_MB_1R medulloblastoma cells, stronger effect = higher value;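 also: cells exposed for 96 hours before readout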
# [2] = growth inhibition, single agents and combos, CRL2098, cell-based, BGB or cisplatin IC20 combos, synergistic combos for chromothripsis tumors (AID 1671454); conditions: CRL2098 osteosarcoma cells, drug combinations, stronger effect = higher value;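 also: cells exposed for 96 h before readout; 0% = vehicle DMSO and 100% = killing by high DMSO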
# [3] = growth inhibition, single agents and combos, HD-MB03, cell-based, BGB or cisplatin IC20 combos, synergistic combos for chromothripsis tumors (AID 1671455; in the data active = inhibition above about 83%;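 also: 0% = vehicle DMSO and 100% = high DMSO as cytotoxic control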); conditions: HD-MB03 medulloblastoma cells, stronger effect = higher value
# [4] = growth inhibition, single agents and combos, UWB1.289, cell-based, BGB or cisplatin combos, synergistic combos for chromothripsis tumors (AID 1671456); conditions: UWB1.289 ovarian carcinoma cells, stronger effect = higher value;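 also: cells exposed to compound for four days; 0% = vehicle DMSO and 100% = killing by high DMSO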
# [5] = growth inhibition, single agents and combos, LFS_MB_2R, cell-based, cisplatin combos, synergistic combos for chromothripsis tumors (AID 1671457); conditions: LFS_MB_2R medulloblastoma cells, stronger effect = higher value;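 also: cells exposed to compound for four days before readout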
# [6] = growth inhibition, MDA-MB-436, cell-based, BGB or cisplatin combos, synergistic combos for chromothripsis tumors (AID 1671458; call rule not given here;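 also: cells exposed for 96 hours; 0% = vehicle DMSO and 100% = killing by high DMSO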); conditions: MDA-MB-436 breast carcinoma growth inhibition, drug combinations, stronger effect = higher value
# [7] = UWB1.289_BRCA1 ovarian cancer growth, cell-based, BGB or cisplatin combinations (AID 1671459); conditions: UWB1.289 BRCA1 ovarian carcinoma, drug combinations, stronger effect = higher value
# [8] = drug combination toxicity in non-malignant astrocytes – cell-based, BGB or cisplatin IC20 combos, cytotoxicity control for chromothriptic childhood tumor combination screen (AID 1671460); conditions: Human astrocytes, viability inhibition, drug combinations, at 0.5 µM, stronger effect = higher value;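 also: cells exposed to compounds for 96 hours before viability readout; 0% = vehicle and 100% = killing control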
# [9] = BT084 cell growth, single and combined drugs, ICGC_MB145, cisplatin and BGB IC40 combos (AID 1671461); conditions: BT084 medulloblastoma cells, drug combinations, stronger effect = higher value;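 also: cells exposed to drugs for 96 hours; 0% = vehicle DMSO and 100% = high DMSO full killing control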
# [10] = RCMB18 cell growth, single agent and combined, cisplatin and BGB IC40 combos (AID 1671462); conditions: RCMB18 medulloblastoma cells, stronger effect = higher value;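 also: cells exposed to compound for four days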
# [11] = CRL1545 cell growth, single agent and combined, cisplatin and BGB IC20 combos (AID 1671464); conditions: CRL1545 osteosarcoma cells, stronger effect = higher value;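 also: cells exposed to compound for 96 hours before readout; 0% = vehicle DMSO and 100% = high DMSO killing control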
# [12] = tested on: Neuropilin-2 / VEGF-C interaction (human); assay: small molecules blocking Neuropilin-2/VEGF-C interaction – biochemical, microplate binding format, z-score (AID 743281; call rule not given here); conditions: microplate NRP2/VEGF-C binding assay; stronger effect = lower value
# [13] = chitosan synthesis blockers in C. neoformans – flow cytometry, Cibacron Brilliant Red staining (AID 1347148; call rule not given here;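 also: compound exposure lasted three days at 37 degrees C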); conditions: Cryptococcus neoformans chitosan, stronger effect = lower value; at 10 µM unless noted
# [14] = compounds altering HSF1 focus formation in cells – imaging, Selleck Cancer Library (AID 1347162; in the data active = plate-normalised HSF1 focus index below about 0.46); conditions: human cells, HSF1 nuclear foci imaging, at 10 µM; SSMD: measured here: HSF1 foci SSMD mean; cell count: measured here: cell number; plate-normalised HSF1 focus index: stronger effect = lower value
# [15] = measured here: combination with cisplatin, at 0.5 µM
# [16] = measured here: combination with cisplatin, at 5 µM
smiles,measurement,setting,value
CCCC(CCC)C(=O)O,inhibition,[1]; at 0.5 µM,-27.6% (inactive) and -16.5% (inactive)
same,inhibition,"[1]; measured here: combination with BGB IC40, at 0.05 µM",-35.5% and -12.1%
same,inhibition,[1]; [15],-35% and -39.3%
same,inhibition,[1]; [16],2.7% and -48.1%
same,inhibition,[2]; at 0.5 µM,-45.4% (inactive) and -15.9% (inactive)
same,inhibition,"[2]; measured here: combination with BGB at IC20, at 0.5 µM",-45.9% and -23.5%
same,inhibition,"[2]; measured here: combination with cisplatin at IC20, at 0.5 µM",-34.5% and 0.202%
same,inhibition,[3]; at 0.5 µM,-15.1% (inactive) and -0.6% (inactive)
same,inhibition,"[3]; measured here: combo with BGB at IC20, at 0.5 µM",-17% and -10.3%
same,inhibition,"[3]; measured here: combo with cisplatin at IC20, at 0.5 µM",-14.1% and 6.37%
same,inhibition,[4]; at 0.5 µM,-4.81% (inactive) and 13.2% (inactive)
same,inhibition,"[4]; measured here: inhibition with BGB combination, at 0.05 µM",-26.3% and 5.38%
same,inhibition,"[4]; measured here: inhibition with cisplatin combination, at 0.05 µM",-23.4% and 27.8%
same,inhibition,[5]; at 0.5 µM,-16.9% (inactive) and 1.18% (inactive)
same,inhibition,[5]; [15],-15.6% and 6.48%
same,inhibition,[5]; [16],-69.4% and 11.4%
same,inhibition,[6]; at 0.5 µM,-30.4% (inactive) and 1.93% (inactive)
same,inhibition,"[6]; measured here: BGB combination, at 0.5 µM",-29.6% and 4.62%
same,inhibition,"[6]; measured here: BGB combination, at 5 µM",-20.8% and 1.95%
same,inhibition,"[6]; measured here: cisplatin combination, at 0.5 µM",-40.6% and 3.21%
same,inhibition,"[6]; measured here: cisplatin combination, at 5 µM",-25.9% and 1.52%
same,inhibition,"[7]; BGB combination, concentration series, at 5 µM",-15.2% and 3.45%
same,inhibition,[7]; at 0.5 µM,-19% (inactive) and 7.15% (inactive)
same,inhibition,"[7]; cisplatin combination, concentration series, at 5 µM",0.227% and -13.4%
same,inhibition,[8],-9% (inactive) and 2.09% (inactive)
same,inhibition,[8]; measured here: combo with BGB IC20,-11% and 1.03%
same,inhibition,[8]; measured here: combo with cisplatin IC20,0.797% and 9.29%
same,inhibition,[9]; at 0.5 µM,-33.9% (inactive) and -3.36% (inactive)
same,inhibition,"[9]; cisplatin combination, at 0.5 µM",-10.5% and -11.6%
same,inhibition,"[9]; cisplatin combination, at 5 µM",-5.4% and -1.37%
same,inhibition,"[9]; measured here: BGB IC40 combination 0.05 uM, at 0.05 µM",-20.5% and -59.5%
same,inhibition,"[9]; single agent, at 5 µM",-18.9% and -8.84%
same,inhibition,[10]; at 0.5 µM,-2.59% (inactive) and -3.82% (inactive)
same,inhibition,"[10]; cisplatin combo, at 5 µM",-12% and -15.7%
same,inhibition,"[10]; measured here: BGB IC40 combination, at 0.05 µM",-2.36% and -1.73%
same,inhibition,[10]; [15],10.5% and -4.92%
same,inhibition,"[10]; single agent, at 5 µM",-25.2% and -0.151%
same,inhibition,[11]; at 0.5 µM,-19.7% (inactive) and -18.9% (inactive)
same,inhibition,"[11]; measured here: with BGB IC20 combination, at 0.5 µM",-18.4% and -23.1%
same,inhibition,"[11]; measured here: with cisplatin IC20 combination, at 0.5 µM",-23.1% and -18.8%
same,inhibition,"[11]; single agent, at 0.05 µM",-52.6% and 9%
same,inhibition,"[11]; single agent, at 5 µM",8.56% and -31.8%
CC(C)(C)NCC(O)c1ccc(O)c(CO)c1 (configuration not stated),z-score,[12],-0.605 (inactive)
CN1C(=O)CC[C@H]1c1cccnc1,z-score,[12],-0.371 (inactive)
CN1CCN(C2=Nc3cc(Cl)ccc3Nc3ccccc32)CC1,fold fluorescence,[13],11 [at 153 µM] (inactive)
Cc1ccc(-n2nc(C(C)(C)C)cc2NC(=O)Nc2ccc(OCCN3CCOCC3)c3ccccc23)cc1,SSMD,[14],3.54
same,cell count,[14],7570
same,plate-normalised HSF1 focus index,[14],1.13 (inactive)
COc1ccc2cc([C@H](C)C(=O)O)ccc2c1,z-score,[12],-0.354 (inactive)
O=C(CCCN1CCC(O)(c2ccc(Cl)cc2)CC1)c1ccc(F)cc1,z-score,[12],-0.0752 (inactive)
Clc1ccccc1CN1CCc2sccc2C1,z-score,[12],0.918 (inactive)
O=S(=O)(c1cccc2cnccc12)N1CCCNCC1,fold fluorescence,[13],2.56 [at 137.3 µM] (active)
CN1[C@@H]2CC(OC(=O)[C@H](CO)c3ccccc3)C[C@H]1[C@@H]1O[C@@H]12 (some centres not stated),z-score,[12],-0.461 (inactive)
CC(C)n1c(/C=C/[C@@H](O)C[C@@H](O)CC(=O)O)c(-c2ccc(F)cc2)c2ccccc21,SSMD,[14],2.42
same,cell count,[14],6600
same,plate-normalised HSF1 focus index,[14],1.13 (inactive)
C[N+]1(C)CCC(OC(=O)C(O)(c2ccccc2)C2CCCC2)C1 (configuration not stated),z-score,[12],-0.121 (inactive)
